The source of these data is PubChem BioAssay AID1159606 (Sanford-Burnham Center for Chemical Genomics, 2016).

SMILES strings stand for the structures. In all, about 360,000 compounds went through this assay and about 7,300 (2%) were called active. What follows is part of a selection rich in actives, with near analogues and random picks from the rest. A number with no mark means an inactive call. Cut-off read from the data, not from the text of the source: active = inhibition above about 50%; inactive = the rest.

The experiment in a line: inhibitors of TWEAK-Fn14 signaling, primary screen, luciferase reporter cells, uHTS (AID 1159606). To be noted: TWEAK-stimulated Fn14 reporter cells, luciferase luminescence, 8 h; at 10 µM; stronger effect = higher value. A general note: In a reporter assay the amount or activity of a reporter protein is the signal.
As a reminder, the inhibition is the relative decrease from the control value, in per cent. Take `COc1cccc(/C=C/C(=O)OCC(=O)N2CCCc3ccccc32)c1`: the inhibition was -1.49%. With `CC(=O)Nc1cccc(C(=O)OCC(=O)c2ccc3c(c2)OCO3)c1` the figure was 81.9% (active). Then `CN(Cc1ccc(F)cc1)C(=O)CN1C(=O)c2ccccc2S1(=O)=O`, with 7.88%; and `Cc1ccc(S(=O)(=O)N(C)c2ccc(OCC(=O)OCC(=O)N(CC#N)c3ccccc3)cc2)cc1`, with -12%; and `Cc1[nH]c2ccccc2c1C(=O)C(=O)NCc1nnnn1-c1cccc(F)c1`, with 3.05%. With `Cc1ccc(-c2nc3c(C)cc(Br)cn3c2Cc2ccccc2)cc1` the figure was 13.1%; with `O=C(/C=C/c1ccc(Cl)c([N+](=O)[O-])c1)c1ccc(O)cc1`, 84.1% (active). On to `COc1ccc([C@H]2CC(=O)C[C@@H](CCn3cc(CC4CCCC4)nn3)O2)cc1`, for which the inhibition was 7.34%. Take `CSC1=NN(c2ccccc2)CN(c2ccccc2)N1C`: the inhibition is 11.5%. With `COc1ccc(C(=O)O)cc1S(=O)(=O)NCc1cccnc1` the figure was 16.8%; with `Cc1nc(Nc2ccc3c(c2)OCCO3)c2nnn(Cc3ccccc3Cl)c2n1`, 94.4% (active); with `Cc1cc(C(C)(C)C)cc(C)c1N`, -8.01%. With `Cc1cc(NC(=O)CSc2nnnn2-c2ccc(F)cc2)no1` the figure was -11.5%; with `C[C@@H]1CN([C@@H](C)CO)C(=O)CCCn2nncc2CO[C@H]1CN(C)Cc1ccc(C(F)(F)F)cc1`, 1.47%; with `N#Cc1c(-c2cccs2)nc(SCC(=O)c2ccc(Br)cc2)[nH]c1=O`, -12.4%.

For `CCOC(=O)C1CCCN(C(=O)c2cc(-c3cccs3)oc2C)CC1` (stereo not given), the inhibition was 31.6%. In the case of `COc1ccc(C(=O)NC(C)c2nccs2)cc1OC1CCN(C(C)C)CC1` (stereo not given), the inhibition is -14.2%. Regarding `Cc1cc(C)n2c(Nc3c(C)cccc3C)c(CCc3ccccc3)nc2n1`, the inhibition is -5.1%. With `CN(C)CCCNC(=O)c1cc(C(=O)Cc2ccc(Cl)cc2)c[nH]1` the figure was 5.27%; with `CCN(CC(=O)Nc1ccccc1C(F)(F)F)C(=O)C1CCN(C(=O)Nc2ccccc2)CC1`, 4.09%; with `CCc1ccc(-c2nc(SCC(=O)NC3CCCC3)n[nH]2)cc1`, 66.6% (active). With `O=C(COC(=O)/C=C/c1cn(-c2ccccc2)nc1-c1cccnc1)Nc1ccc(Cl)cc1Cl` the figure was -65%; with `CC1(NC(=O)CCS(=O)(=O)c2ccc(Cl)cc2)CCS(=O)(=O)C1` (stereo not given), 17.8%. Then `Cc1cc(C)c(C)c(S(=O)(=O)Nc2cccnc2)c1C`, with -12.5%. As to `COC(=O)c1cc(Oc2ccc(S(=O)(=O)N3CCOCC3)cc2[N+](=O)[O-])cc(C(=O)OC)c1`, the inhibition was 3.34%. With `O=C(NNC(=O)c1ccc(-n2cncn2)c([N+](=O)[O-])c1)c1ccccc1` the figure was 2.77%. With `COc1ccc(S(=O)(=O)Nc2ccc3oc(C)c(C(C)=O)c3c2)cc1` the figure was 54.4% (active); with `Cc1ccc(-n2ncc3c(N4CCN(c5ccc(F)cc5)CC4)ncnc32)c(C)c1`, 73% (active). Then `CC(=O)N1C(C)c2ccccc2C(C)(C)CC12CCCCC2` (stereo not given), with -11.4%. As to `CCS(=O)(=O)c1ccc2c(c1)N(S(=O)(=O)c1ccccc1)CC(C(=O)O)O2` (stereo not given), the inhibition was -19.1%. With `O=C(Cc1cccc2ccccc12)NCCC1=CCCCC1` the figure was 99.4% (active); with `O=C(COC(=O)c1ccccn1)NNC(=O)c1ccc([N+](=O)[O-])cc1`, -4.89%. Then `NC(=O)Nc1ccccc1C(=O)NCCc1ccccc1`, with 11.8%; and `O=C(NC1CCCC1)C1c2ccccc2OCC(=O)N1Cc1ccccc1` (stereo not given), with 2.4%; and `CCCCc1c(-c2ccc(Cl)cc2)ncn1CCc1ccccc1OC`, with 26.6%. Then `CCOc1ccc(/C(O)=C2\C(=O)C(=O)N(c3ccc(OC)cc3)C2c2ccccc2[N+](=O)[O-])cc1` (stereo not given), with 68.4% (active); and `CC(C)(C)OC(=O)NCCCCCC(=O)N/N=C/c1coc2ccccc2c1=O`, with -1.48%; and `NS(=O)(=O)c1ccc(NC(=O)COC(=O)c2ccco2)cc1`, with -4.93%. Take `O=C(NCCOc1ccccc1)c1ccccc1F`: the inhibition is 30.7%.

On to `Cc1nc(N2CCOCC2)c2c(C)c(C(=O)Nc3ccc(C(F)(F)F)cc3)sc2n1`, for which the inhibition was -3.25%. With `C#CCNc1ccc(C(=O)OCC)cc1` the figure was -3.49%; with `Cc1ccc(C(=O)NCC(=O)OCc2nnc(-c3ccccc3)o2)cc1`, 9.26%. With `CCC(C)N(C(=O)CSc1nnnn1-c1ccccc1OC)C1CCS(=O)(=O)C1` (stereo not given) the figure was 14.9%; with `Cc1ccccc1C(CC(=O)c1cccs1)C(C#N)C#N` (stereo not given), 83.8% (active). Regarding `O=C1CSC(=S)N1c1ccc(Cl)c(Cl)c1`, the inhibition is 49.6%. With `O=C(NCc1cccnc1)c1cc(C2CCCN(C(=O)CCCc3ccccc3)C2)on1` (stereo not given) the figure was 0.68%; with `CC(C)Oc1ccc(Cc2n[nH]c(=S)n2Cc2ccccc2)cc1Cl`, 92.2% (active). With `O=C(O)c1ccccc1CSc1nc2ccccc2s1`, the inhibition was 53.1% (active). With `COc1cccc(NC(=O)CC(c2ccc(OC(C)C)cc2)c2ccccc2OC)c1` (stereo not given) the figure was -21.3%; with `Cc1cccc(C)c1NC(=O)CCS(=O)(=O)c1cccc2nsnc12`, -23.2%; with `O=C1C2CCCN2C(=O)N1CCCCN1CCN(c2cccc(C(F)(F)F)c2)CC1` (stereo not given), -4.34%. With `CCn1c(Cc2ccc(OC)cc2)nnc1SCC(=O)Nc1ccc(N2CCOCC2)cc1` the figure was 4.78%; with `CC(=O)c1c(C)oc2ccc(NS(=O)(=O)c3ccccc3)cc12`, 21.6%.

On to `COc1ccc(CCc2nc(-c3cccs3)no2)cc1`, for which the inhibition is -31.5%. With `Cc1ccc2nc(-c3ccc(NC(=O)c4cccnc4)cc3)oc2c1` the figure was 71.4% (active); with `Cc1cc2c(cc1S(=O)(=O)NCc1ccc(Cl)cc1)OCC(=O)N2`, -8.95%.

For the compound `Fc1ccc(-c2ccc(CNCc3ccccn3)o2)cc1Cl`, the inhibition was -29.9%.

`Cc1ccc(C)c(NC(=O)CSc2nc3c(oc4ccccc43)c(=O)n2-c2ccccc2)c1`: the inhibition was 25.1%. With `Nc1nnc(SCC(=O)Nc2ccc3nc(SCC(=O)Nc4ccccc4)sc3c2)s1` the figure was 86.4% (active); with `Cc1c(CCC(=O)O)c(=O)oc2cc(OCc3ccc(Br)cc3)ccc12`, 6.88%.
